The values that follow come from PubChem BioAssay (NCI).

Some test systems named below: HCT-15 colon; HT29 colon; SNB-75 CNS; SNB-19 CNS; U251 CNS; PC-3 prostate; SK-MEL-5 melanoma; UACC-62 melanoma; LOX IMVI melanoma; SK-MEL-28 melanoma; SK-MEL-2 melanoma; EKVX NSCLC; SN12C renal; UO-31 renal; TK-10 renal; ACHN renal; CAKI-1 renal; A498 renal; CCRF-CEM leukemia; MOLT-4 leukemia.
Holding throughout (assay): NCI-60 one-dose screen, 48 h (100 = growth as untreated, 0 = no growth, -100 = all killed)
Details in all cases: 10 µM unless noted

About 83,000 compounds went through this panel and 20% of them were active in at least one assay; those are over-represented in the sample as a whole.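 The test compound was applied at a single concentration to cells in 96-well plates for 48 hours, and percent growth was recorded.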 Values without a mark were called inactive. Calls of active or inactive are those of the source. The calls were made as follows: active = growth percent below 10; inactive = the rest.

Consider `C=C=COc1cccc(/C(N)=N/C(N)=N/c2nc3ccccc3s2)c1`, for which the growth was 83.6% in the test on HCT-15 colon; 107% with HT29 colon; 85.6% in the test on SNB-75 CNS; 97.5% in the test on SNB-19 CNS; 80.5% in the test with U251 CNS; 30.3% in the test on PC-3 prostate. Moreover, the growth was 98.5% in the test with SK-MEL-5 melanoma; 94.2% in the test with UACC-62 melanoma; 37.7% in the test on LOX IMVI melanoma; 64% with SK-MEL-28 melanoma; 104% in the test on SK-MEL-2 melanoma; 55.8% in the test with EKVX NSCLC. The growth in the test with SN12C renal was 66.7%; with UO-31 renal, 31.2%; in the test with TK-10 renal, 133%; in the test with ACHN renal it was 79.7%; in the test on CAKI-1 renal, 36.9%; with A498 renal it was 79.7%. Further, the growth with CCRF-CEM leukemia was 32%; in the test with MOLT-4 leukemia, 47.4%.

As to `CC[C@]12C=CCN3CC[C@@]4(c5cc(NC(=O)COc6cc(O)c7c(=O)cc(-c8ccccc8)oc7c6)c(OC)cc5N(C)[C@H]4[C@@](O)(C(=O)OC)[C@@H]1OC(C)=O)[C@@H]32`, the growth with HCT-15 colon was -69% (active); with HT29 colon, -61% (active); in the test on SNB-75 CNS, -34.2% (active); in the test on SNB-19 CNS it was -54.3% (active); with U251 CNS, -87.5% (active); in the test with PC-3 prostate, -88.7% (active). In addition, the growth is -90.9% (active) in the test on SK-MEL-5 melanoma; -87.3% (active) in the test on UACC-62 melanoma; -93.2% (active) in the test on LOX IMVI melanoma; -89% (active) in the test on SK-MEL-28 melanoma; -82.9% (active) in the test on SK-MEL-2 melanoma; -42.2% (active) in the test on EKVX NSCLC. In addition, the growth is -75.4% (active) in the test with SN12C renal; -84.9% (active) in the test on UO-31 renal; -45.5% (active) in the test on TK-10 renal; -78.1% (active) with ACHN renal; -78.3% (active) in the test on CAKI-1 renal; -89.6% (active) in the test with A498 renal. Besides, the growth in the test with CCRF-CEM leukemia was -20.2% (active); in the test on MOLT-4 leukemia it was -23% (active).

With `Nc1ncc(-c2ccc3ncnc(N4CCc5cc(F)c(F)cc54)c3c2)cn1`, the growth is 23.1% in the test with HCT-15 colon; 33.1% with HT29 colon; 27.3% in the test with SNB-75 CNS; 43.1% with SNB-19 CNS; 41.2% in the test with U251 CNS; 17.7% in the test on PC-3 prostate. For the same compound, the growth in the test on SK-MEL-5 melanoma is 16.2%; with UACC-62 melanoma it was 9.67% (active); in the test with LOX IMVI melanoma it was 11.1%; with SK-MEL-28 melanoma, 33.2%; with SK-MEL-2 melanoma, 33.2%; in the test with EKVX NSCLC, 18.7%. Further, the growth in the test on SN12C renal was 25.1%; in the test on UO-31 renal it was 8.51% (active); in the test on TK-10 renal it was -2.82% (active); in the test on ACHN renal it was 19.5%; in the test on CAKI-1 renal, 15.3%; in the test on A498 renal, -42.9% (active). For the same compound, the growth with CCRF-CEM leukemia is 24.2%; in the test on MOLT-4 leukemia, 8.56% (active).

Consider `O=C(CN1CCN(c2cc(=O)n(-c3ccccc3)c3ccccc23)CC1)Nc1cccc(C(F)(F)F)c1`, for which the growth in the test with HCT-15 colon was 48.5%; with HT29 colon, 70.8%; with SNB-75 CNS, 65.5%; with SNB-19 CNS, 70.9%; in the test on U251 CNS, 71.6%; in the test on PC-3 prostate it was 42.1%. Also, the growth with SK-MEL-5 melanoma is 14.4%; with UACC-62 melanoma, 57.2%; in the test with LOX IMVI melanoma, 66.1%; in the test on SK-MEL-28 melanoma, 75.1%; in the test on SK-MEL-2 melanoma it was 92%; in the test with EKVX NSCLC, 42.9%. The growth in the test on SN12C renal was 75.9%; in the test with UO-31 renal it was 33%; in the test on TK-10 renal it was 74.4%; in the test with ACHN renal, 58.5%; with CAKI-1 renal, 56.9%; in the test on A498 renal, 52.9%. For the same compound, the growth with CCRF-CEM leukemia is 53.4%; in the test with MOLT-4 leukemia, 34.8%.

`CCNC(=O)N1CCc2cc(OC)c(OCCc3ccc(OC)c(N)c3)cc2C1c1ccc(C)cc1C` (stereo not given): the growth in the test on HCT-15 colon is 10.4%; with HT29 colon, 3.09% (active); in the test with SNB-75 CNS, 41.5%; in the test with SNB-19 CNS it was 30.1%; in the test with U251 CNS, 17.8%; with PC-3 prostate, 29.1%. The growth is -7.76% (active) in the test with SK-MEL-5 melanoma; 24.2% with UACC-62 melanoma; 6.47% (active) in the test with LOX IMVI melanoma; 42.5% with SK-MEL-28 melanoma; 4.33% (active) with SK-MEL-2 melanoma; 44% with EKVX NSCLC. For the same compound, the growth with SN12C renal is 22.6%; in the test on UO-31 renal it was 30.4%; in the test on TK-10 renal, 56.1%; with ACHN renal, 27.6%; in the test with CAKI-1 renal, 22.9%; in the test with A498 renal, -5% (active). Further, the growth with CCRF-CEM leukemia was 34.5%; with MOLT-4 leukemia, 29.3%.

`N/C(=N\C(N)=N\c1nc2ccccc2s1)c1ccc(C(F)(F)F)cc1`: the growth in the test with HCT-15 colon is 28.8%; with HT29 colon, 105%; in the test with SNB-75 CNS, 97.2%; with SNB-19 CNS, 90.3%; in the test on U251 CNS, 41.9%; in the test on PC-3 prostate, 8.57% (active). In addition, the growth with SK-MEL-5 melanoma was 89%; in the test on UACC-62 melanoma, 97.8%; in the test with LOX IMVI melanoma it was 18.3%; in the test with SK-MEL-28 melanoma, 94.8%; in the test on SK-MEL-2 melanoma it was 108%; with EKVX NSCLC it was 54.8%. Also, the growth was 36.5% in the test with SN12C renal; -19.1% (active) in the test on UO-31 renal; 102% in the test on TK-10 renal; 27.8% in the test with ACHN renal; 80.2% in the test on CAKI-1 renal; 70.9% in the test with A498 renal. Also, the growth was 54.7% with CCRF-CEM leukemia and 68.6% in the test with MOLT-4 leukemia.

Regarding `CS(=O)(=O)Nc1cc(-c2ccc3ncc(C#N)c(NCc4cccc(F)c4)c3c2)cnc1Cl`, the growth in the test on HCT-15 colon was 5.75% (active); in the test on HT29 colon, 9.57% (active); in the test on SNB-75 CNS, 45.7%; with SNB-19 CNS, 11.9%; in the test with U251 CNS, 10.3%; in the test on PC-3 prostate, 4.17% (active). Also, the growth in the test on SK-MEL-5 melanoma was -96.6% (active); in the test on UACC-62 melanoma it was -20.2% (active); with LOX IMVI melanoma, -55% (active); with SK-MEL-28 melanoma, 4.56% (active); in the test with SK-MEL-2 melanoma, -63.4% (active); in the test on EKVX NSCLC it was -7.05% (active). Moreover, the growth in the test with SN12C renal was 15.4%; in the test with UO-31 renal, 2.87% (active); in the test on TK-10 renal, -11% (active); with ACHN renal, 10.1%; with CAKI-1 renal, 4.52% (active); in the test on A498 renal, -48.9% (active). The growth with CCRF-CEM leukemia was 15.1%; in the test on MOLT-4 leukemia, -10.6% (active).
